GLP1R ag: qHTS of GLP-1 Receptor Agonists; Glucagon-like peptide 1 receptor (Homo sapiens), P43220; HEK293 GLP-1R CRE-luciferase, luminescence, 4-6 h; cells express a hypersensitive GLP-1R form; Potency, µM (highest dose often 45.6 µM), for inactives: at the highest dose activation, actives largely listed as activators; 380,000 compounds, 0.007% hits; AID 624172, 2012; further: % of control where 0% means no effect
PTHR1 ag: qHTS for PTHR1 Agonists: Primary Screen; Parathyroid hormone/parathyroid hormone-related peptide receptor (Homo sapiens), Q03431; HEK293 GP2 PTHR1 cells, GloSensor cAMP luminescence, 1 h; Potency, µM (titrated, usually from 115 µM), for the others: top-dose activation, most hits filed as activators; 410,000 compounds, 0.075% hits; AID 743266, 2014; further: nearly all actives have a fitted effect of over 55% in size
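HEK-293-derived GP2 cells expressing PTHR1 and a GloSensor cAMP reporter, 3,000/well, plated overnight, given luciferin plus IBMX (each 0.5 mM as added) for 1 h at 37 °C, then compound for 1 h at 37 °C. Luminescence was read after 15 min at room temperature.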
GLP1R inv ag: qHTS of GLP-1 Receptor Inverse Agonists (Inhibition Mode) | 410,000 compounds, 1.6% hits | Potency, µM (highest dose often 38.3 µM), without a hit: at the highest dose activity change, negative = inhibition, most hits filed as inhibitors | Glucagon-like peptide 1 receptor (Homo sapiens), P43220 | AID 624417, 2012 | HEK293 GLP-1R CRE-luciferase, luminescence, 24 h; GLP-1R form is constitutively active; further: on the % scale 0 is the no-effect control and ±100 the full control effect; nearly all actives have a fitted effect of over 55% in size
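Cells are plated, allowed 12 hours at 37 deg C, then treated with compounds for 24 hr before luciferase detection reagent is added and luminescence is read after 12 min at room temperature. The HEK293 line carries constitutively active GLP-1R with a cAMP-responsive reporter.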
GLP1R cytotox: qHTS of GLP-1 Receptor Inverse Agonists: Cytotox Screen; Potency, µM (titrated, usually from 38.3 µM), inactives show top-dose activity change, negative = inhibition, hits mostly inhibitors; HEK293 cAMP-luciferase reporter cells, luminescence, 24 h; 410,000 compounds, 0.13% hits;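 further: loss of luciferase light is scored as toxicity; on the % scale 0 is the no-effect control and ±100 the full control effect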
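MLSMR compounds, 24 hr on cells at 37 deg C/5% CO2; luminescence after luciferase reagent (12 min RT). Inhibition counted as the undesired cytotoxic outcome.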
RGS4 inh: Inhibitors of Regulator of G Protein Signaling (RGS) 4: qHTS; Regulator of G-protein signaling 4 (Homo sapiens), P49798; Transcreener GDP fluorescence polarization, RGS4-accelerated GTP hydrolysis; Potency, µM (doses to about 114 µM), for inactives: top-dose activity change, negative = inhibition, hits mostly inhibitors; 390,000 compounds, 0.039% hits; AID 504845, 2011; further: on the % scale 0 is the no-effect control and ±100 the full control effect; nearly all actives have a fitted effect of over 75% in size
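MLSMR compounds (23 nl, pin-transferred) preincubated 10 min at room temperature with a 500nM (2x) first reagent, then RGS4 at 900nM (2x) plus Transcreener GDP mix added; fluorescence polarization (620/688 nm) read before and after 90 min at 30 °C.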
GCN5L2 inh: qHTS Assay for Inhibitors of GCN5L2; Histone acetyltransferase KAT2A (Homo sapiens), Q92830; 390,000 compounds, 0.21% hits; GCN5L2 HAT assay, ThioGlo1 CoA-SH fluorescence; Potency, µM (highest dose often 58.9 µM), without a hit: at the top dose activity change, negative = inhibition, most hits filed as inhibitors; further: on the % scale 0 is the no-effect control and ±100 the full control effect
Target sequence (Q92830 whole entry, looked up): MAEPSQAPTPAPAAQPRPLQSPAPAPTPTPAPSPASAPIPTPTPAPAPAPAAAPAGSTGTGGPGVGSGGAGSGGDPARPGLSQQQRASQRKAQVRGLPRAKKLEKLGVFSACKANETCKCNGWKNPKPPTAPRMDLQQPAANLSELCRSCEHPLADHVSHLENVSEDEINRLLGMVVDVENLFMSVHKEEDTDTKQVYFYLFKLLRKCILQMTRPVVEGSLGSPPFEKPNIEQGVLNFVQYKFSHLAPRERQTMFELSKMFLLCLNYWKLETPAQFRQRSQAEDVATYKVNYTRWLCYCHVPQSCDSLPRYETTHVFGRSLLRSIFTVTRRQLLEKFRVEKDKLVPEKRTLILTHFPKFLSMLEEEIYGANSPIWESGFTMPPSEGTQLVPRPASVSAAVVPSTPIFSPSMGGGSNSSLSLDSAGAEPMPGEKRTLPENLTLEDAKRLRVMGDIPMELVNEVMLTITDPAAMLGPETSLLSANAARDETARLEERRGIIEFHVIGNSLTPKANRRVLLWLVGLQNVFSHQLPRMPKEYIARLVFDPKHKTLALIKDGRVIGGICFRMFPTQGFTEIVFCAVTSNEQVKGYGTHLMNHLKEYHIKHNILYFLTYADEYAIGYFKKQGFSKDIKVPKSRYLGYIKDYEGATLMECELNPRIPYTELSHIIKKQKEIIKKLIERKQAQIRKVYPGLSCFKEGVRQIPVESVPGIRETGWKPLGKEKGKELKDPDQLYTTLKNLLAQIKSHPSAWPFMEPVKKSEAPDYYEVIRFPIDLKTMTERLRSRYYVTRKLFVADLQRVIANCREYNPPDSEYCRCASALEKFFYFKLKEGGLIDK
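GCN5L2 (20 nM) in 50mM HEPES pH 7.5, 0.1mM EDTA, 0.01% Tween-20 preincubated 15 min with compounds at room temperature. Reaction started with H3(1-25) 75uM, acetyl-CoA 70uM, ThioGlo1 50uM; CoA-thiol fluorescence (Ex340/Em540) read at 0 and 20 min.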
Numbers without * were called inactive; i = inactive; ? = inconclusive; nt = no result shown; [ ] = dose if it differs, or a comment. Only some compounds are listed: those with a hit (about 1.8% of all), similar ones and a draw of the others. The call rests on the fitted dose curve; in most records, active means well fitted curve in the direction sought with a large enough effect; inconclusive means small, poorly fitted or top-dose-only effect, or another doubt; inactive means no such curve, though single readings can be large; an effect the other way counts as inactive or inconclusive. Potency means the concentration at half of the fitted maximal effect.

SMILES | GLP1R ag | PTHR1 ag | GLP1R inv ag | GLP1R cytotox | RGS4 inh | GCN5L2 inh
CCCCCC[n+]1c(-c2ccc(Cl)cc2Cl)csc1Nc1ccccc1 | -2% | i | 10µM* | 4% | -33% | -2%
CSc1ccc(/C=C/C(=O)c2ccc(NC(=O)Cc3ccccc3)cc2)cc1 | -1% | -11%[57.5 µM] | -13% | 51% | -12% | -25%
Cc1ccc(S(=O)(=O)C=CS(=O)(=O)c2ccc(C)cc2)cc1 | -2% | -12% | -22% | ? | nt | nt
COc1ccc(OCCCCn2c(-c3ccc(Cl)cc3)nc3ccccc3c2=O)cc1 | nt | i | 6% | -1% | -1% | 2%
C/C(=N/n1cnnc1)c1cccnc1 | 6% | 16µM* | -7% | 15% | 10% | 3%
COc1ccco1 | nt | nt | nt | nt | nt | -18%
CCOc1ccc(C(=O)Nc2cc(C)on2)cc1 | -13% | -8%[57.5 µM] | -10% | 0% | -9% | -1%
CC(Sc1nc2sc3c(c2c(=O)n1-c1ccccc1)CCCC3)C(=O)O (stereo not given) | 1% | i | 33% | -6% | 2% | -13%
O=C(CNC(=O)Cn1ccc2ccccc2c1=O)NCCCN1CCN(c2cccc(Cl)c2)CC1 | -1% | i | 10µM* | 11% | 35% | -3%
O=C(Nc1ccc2nc(-c3ccco3)c(-c3ccco3)nc2c1)N1CCN(c2ccccn2)CC1 | -15% | -13% | ? | 0% | ? | 10µM*
COc1ccc(CNC(=O)[C@H](CCSC)NC(=O)N2CCn3c2nc2ccccc23)cc1 | 16% | -23% | 5µM* | -15% | -1%[56.9 µM] | -10%
CN(/N=C/c1cc(Cl)cc(Cl)c1O)c1c(Cl)cccc1[N+](=O)[O-] | 9% | -19% | 8.9µM* | -2% | 1% | -7%
O=C(COc1ccc(C(=O)c2ccccc2)cc1)NC1CCCCCC1 | 1% | -54% | 8.9µM* | -13% | -34% | -1%
CCOC(=O)[C@]12CCCC=C1N(Cc1ccc3c(c1)OCO3)C(=O)[C@H](CC(=O)NCCC(C)C)C2 | -4% | -9% | ? | -1% | nt | nt
CC1CC(=O)N(CC(=O)Nc2ccc(OC(F)(F)F)cc2)c2ccccc2S1 (stereo not given) | 15% | -15% | ? | 2% | 12% | -8%
O=C(N/N=C(/CC(=O)c1cccs1)C(F)(F)F)c1ccc(O)cc1 | 4% | -17% | ? | -29% | -32% | -3%
OC(c1ccc(F)cc1)c1ncc(-c2ccc(Oc3ccccc3)cc2)[nH]1 (stereo not given) | -6% | i | 10µM* | -11% | nt | nt
CCOC(=O)C1CCN(S(=O)(=O)CCNC(=O)c2ccc(F)cc2)CC1 | -4% | i | 3% | 4% | 1% | -7%
N/C(=N\OCc1ccc([N+](=O)[O-])cc1)c1ccccn1 | -3% | -28% | 1.3µM* | -3% | 5% | -16%
Cc1ccc(NC(=O)CCn2c(=S)oc3ccccc32)cc1F | 7% | i | 15% | 9% | -17% | -11%
CC1CCN(CCC(=O)Nc2ccc(Br)cc2)CC1 | ? | i | ? | -15% | -8% | nt
C/C(=N\NC(=O)c1ccc(Cl)c(Cl)c1)c1ccccn1 | 7% | -2% | ? | ? | -2% | -12%
CN(c1ccccc1)S(=O)(=O)c1cc(C(=O)N2CCN(c3ccccn3)CC2)ccc1Cl | -13% | -25%[57.5 µM] | 13µM* | -24% | 9% | -5%
CC(C)CC1NC(=S)N(Cc2ccccc2)C1=O (stereo not given) | -2% | -51% | 2.8µM* | -22% | 4% | -2%
COC(=O)c1ccccc1NC(=O)C1(c2cccs2)CCOCC1 | nt | i | 3% | 4% | -42% | 3%
SMILES | GLP1R ag | PTHR1 ag | GLP1R inv ag | GLP1R cytotox | RGS4 inh | GCN5L2 inh
Fc1ccc(-n2ncc3c(NC4CCCCCC4)ncnc32)cc1 | nt | -23% | -27% | -7% | -8% | -2%
Cc1ccnc(NS(=O)(=O)c2ccc(NC(=O)c3snnc3C)cc2)n1 | -3% | i | 32% | -1% | -23% | -4%
Cc1ccc(N(Cc2cccs2)C(=O)COc2cccc(C)c2)cc1 | nt | -31% | ? | 5% | -1% | -9%
COc1ccc(-c2cc(C(F)(F)F)nc(NCc3ccco3)n2)cc1OC | 22% | -7%[57.5 µM] | -4% | 7% | -35% | 22µM*
O=C(NCCCn1ccnc1)c1cc(-c2cccs2)on1 | 6% | -2% | 180% | -11% | -24% | 2.2µM*
Cc1c(Cl)cccc1NC(=O)CN1C(=O)CCn2nc(-c3cccn3C)cc21 | nt | 21% | 1% | -19% | -9% | -7%
Cc1ccc(NC(=O)C(c2ccccc2)N(C)C)cc1Cl (stereo not given) | 4% | i | 5µM* | -10% | -4% | -4%
COc1cccc(CCN2CCC(CNS(=O)(=O)c3cc(-c4cc(C)no4)ccc3C)CC2)c1 | -9% | -88% | 4.5µM* | ? | 4% | -18%
C=C1C(c2ccc(C)cc2)=CCc2cc(C)cc(C)c21 | nt | nt | nt | nt | 100%[56.9 µM] | -9%
COc1ccc(/C=N\n2nnc3ccccc32)cc1 | 0% | -20% | 5.6µM* | -4% | -14% | -1%
COC(=O)c1[nH]c2cc(C)ccc2c1NC(=O)CN1CCOCC1 | 11% | i | 26% | 6% | 4% | 1%
CC(=O)c1ccc(OCC(=O)OCC(=O)c2ccc(S(=O)(=O)N3CCCCC3)cc2)cc1 | -4% | -14% | 3% | 5% | nt | nt
CN1CCN(NS(=O)(=O)c2ccc(Cl)cc2)CC1 | 0% | -24% | -4% | -5% | -37% | -6%
Cc1c(C)c2ccc(OCC(=O)N[C@@H](Cc3c[nH]c4ccccc34)C(=O)O)cc2oc1=O | -2% | -25% | 6% | 2% | -15% | -15%
COc1ccccc1NC(=O)Nc1nc(CC(=O)N2CCN(c3ccccc3F)CC2)cs1 | -1% | -72% | 10µM* | -12% | 20% | -8%
COc1cccc(N(C(=O)Cn2nnc(-c3ccc(C)cc3)n2)C(C(=O)NC(C)(C)C)c2c[nH]c3ccccc23)c1 (stereo not given) | -11% | i | ? | -15% | -8% | -20%
CC(Oc1cccc(Cl)c1)C(=O)Nc1nc(-c2ccccn2)cs1 (stereo not given) | 1% | -17% | 5µM* | ? | ? | -10%

Source: PubChem BioAssay (National Center for Advancing Translational Sciences (NCATS))
